{
  "source": "PubChem BioAssay (EPA / NIEHS)",
  "note": "Results filed as inconclusive are left out. The source made the active and inactive calls. How the source made its calls, unless noted: active means hit-call score of the fitted dose curve at least 0.9, where 1 is the maximum; inconclusive means response in the unintended direction; inactive means score below 0.9.",
  "data": [
    {"target": "guinea pig Sigma Receptor, Non-selective Binding, SIGMAR1 (gene 100135589) (UniProt Q60492)", "sequence (Q60492 whole entry, looked up)": "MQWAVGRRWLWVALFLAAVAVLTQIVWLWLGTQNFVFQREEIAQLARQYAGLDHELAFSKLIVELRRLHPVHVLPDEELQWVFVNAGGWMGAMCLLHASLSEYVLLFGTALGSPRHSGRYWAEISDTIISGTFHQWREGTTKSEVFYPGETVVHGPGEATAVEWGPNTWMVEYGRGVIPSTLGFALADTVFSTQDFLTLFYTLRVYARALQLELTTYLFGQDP", "assay": "NVS_OR_gSIGMA_NonSelective: NovaScreen (NVS) Nuclear Receptor Binding Assay for guinea pig Sigma Receptor, Non-selective Binding (AID 2283367)", "in_short": "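Radioligand displacement on guinea pig brain membranes, read by filter-based scintillation counting 1 h after dosing. Loss of signal versus DMSO; initial duplicate single-point screen at 25 uM, actives followed in concentration series.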", "values": [
      {"smiles": "CN(C)c1ccc(Cc2ccc(N(C)C)cc2)cc1", "AC50": "5.19 µM (active)"},
      {"smiles": "CCCN(C1CCN(C(=O)C2CCNCC2)CC1)[C@@H]1CCc2ccc(OC)cc2C1", "AC50": "7.69 µM (active)"},
      {"smiles": "Cc1ccc(C)c(O)c1", "AC50": "8.63 µM (active)"},
      {"smiles": "O=C(O)CCN(C1(C(=O)NO)CCCC1)S(=O)(=O)c1ccc(Oc2ccc(F)cc2)cc1", "outcome": "inactive"},
      {"smiles": "CC(C)CC(C)(O)C#CC(C)(O)CC(C)C", "note": "(stereo not drawn)", "AC50": "15 µM (active)"}
    ]},
    {"target": "Peroxisome proliferator-activated receptor gamma (Homo sapiens) (UniProt P37231)", "sequence (P37231 whole entry, looked up)": "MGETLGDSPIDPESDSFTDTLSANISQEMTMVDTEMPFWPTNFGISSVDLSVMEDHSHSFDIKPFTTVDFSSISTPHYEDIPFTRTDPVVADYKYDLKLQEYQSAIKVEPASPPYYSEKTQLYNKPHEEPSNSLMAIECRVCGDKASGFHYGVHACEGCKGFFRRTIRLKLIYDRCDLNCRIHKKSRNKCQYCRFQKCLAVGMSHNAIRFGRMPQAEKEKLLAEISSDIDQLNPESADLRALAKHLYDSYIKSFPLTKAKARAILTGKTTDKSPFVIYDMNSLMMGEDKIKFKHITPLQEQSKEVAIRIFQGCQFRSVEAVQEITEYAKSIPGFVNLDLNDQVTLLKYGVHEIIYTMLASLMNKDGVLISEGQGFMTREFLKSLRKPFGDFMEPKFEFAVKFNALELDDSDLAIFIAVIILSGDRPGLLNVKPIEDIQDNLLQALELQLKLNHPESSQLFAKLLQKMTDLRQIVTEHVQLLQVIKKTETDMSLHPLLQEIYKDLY", "assay": "NVS_NR_hPPARg: NovaScreen (NVS) Nuclear Receptor Binding Assay for human Peroxisome Proliferator-activated Receptor gamma (PPARg) (AID 2283370)", "in_short": "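Fluorescence polarization readout of ligand binding to extracted human PPARg, measured at 2 h. Duplicate single-point screen at 25 uM, then concentration-series retesting; activity defined as signal loss versus DMSO.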", "values": [
      {"smiles": "CC(C)=CCC/C(C)=C\\CO", "outcome": "inactive"},
      {"smiles": "CC(C)=CCC/C(C)=C/CO", "outcome": "inactive"},
      {"smiles": "CC(C)=CCCC(C)CCO", "note": "(stereo not drawn)", "outcome": "inactive"},
      {"smiles": "C=CC(=C)CCC=C(C)C", "outcome": "inactive"},
      {"smiles": "O=C(O)c1cccc(Oc2ccccc2)c1", "outcome": "inactive"},
      {"smiles": "CCCCC(CC)COC(=O)c1ccc(C(=O)OCC(CC)CCCC)cc1", "note": "(stereo not drawn)", "outcome": "inactive"},
      {"smiles": "CC/C(=C\\C(=N/O)C(N)=O)C(C)[N+](=O)[O-]", "note": "(stereo not drawn)", "outcome": "inactive"},
      {"smiles": "O=C(O)c1cc(N=Nc2ccc(S(=O)(=O)Nc3ccccn3)cc2)ccc1O", "outcome": "inactive"},
      {"smiles": "CC1(C)C(=O)N(Br)C(=O)N1Br", "outcome": "inactive"},
      {"smiles": "Cc1c(-c2cccnc2)c2ccccc2n1CCCCC(=O)O", "outcome": "inactive"},
      {"smiles": "COC(=O)c1c(Cl)c(Cl)c(C(=O)OC)c(Cl)c1Cl", "outcome": "inactive"},
      {"smiles": "CNCc1ccc(NC(=O)c2c[nH]c3c2C(=O)CCC3)cc1", "AC50": "5.18 µM (active)"},
      {"smiles": "CC(C)(O)c1coc(S(=O)(=O)NC(=O)Nc2c3c(cc4c2CCC4)CCC3)c1", "outcome": "inactive"},
      {"smiles": "CC(C)c1cccc(C(C)C)c1N1C(=O)c2ccc(O)cc2C1=O", "AC50": "16.1 µM (active)"},
      {"smiles": "O=C(NS(=O)(=O)/C=C/c1ccccc1)c1ccc(F)cc1Cl", "AC50": "39.6 µM (active)"},
      {"smiles": "COc1ccc(/C=C/S(=O)(=O)NC(=O)c2ccc(C)cc2Cl)cc1", "AC50": "41.3 µM (active)"}
    ]},
    {"target": "human Dopamine Transporter (DAT), SLC6A3 (gene 6531) (UniProt Q01959)", "sequence (Q01959 whole entry, looked up)": "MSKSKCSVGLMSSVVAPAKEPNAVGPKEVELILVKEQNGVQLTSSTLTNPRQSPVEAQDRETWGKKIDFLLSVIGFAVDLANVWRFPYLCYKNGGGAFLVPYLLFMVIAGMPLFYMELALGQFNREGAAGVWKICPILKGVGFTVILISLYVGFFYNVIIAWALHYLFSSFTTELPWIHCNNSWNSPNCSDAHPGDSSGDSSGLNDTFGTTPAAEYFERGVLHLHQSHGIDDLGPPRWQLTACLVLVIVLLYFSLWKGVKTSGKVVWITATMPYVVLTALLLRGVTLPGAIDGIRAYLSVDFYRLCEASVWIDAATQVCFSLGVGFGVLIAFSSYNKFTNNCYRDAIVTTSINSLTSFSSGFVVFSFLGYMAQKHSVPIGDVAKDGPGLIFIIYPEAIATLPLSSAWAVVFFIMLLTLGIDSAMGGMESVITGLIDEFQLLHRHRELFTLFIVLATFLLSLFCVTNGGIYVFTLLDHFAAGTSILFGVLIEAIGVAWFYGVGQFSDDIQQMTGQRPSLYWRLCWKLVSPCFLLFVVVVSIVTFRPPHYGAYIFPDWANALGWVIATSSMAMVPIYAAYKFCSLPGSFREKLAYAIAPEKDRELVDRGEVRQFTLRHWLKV", "assay": "NVS_TR_hDAT: NovaScreen (NVS) Transporter Assay for human Dopamine Transporter (DAT) (AID 2283374);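 further: activity means loss of bound radioligand signal relative to DMSO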", "in_short": "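Cell-free radioligand displacement binding at human DAT, 1 h after dosing, with filtration and scintillation counting. Primary screen in duplicate at 25 uM, actives then in concentration series. Loss of bound signal versus DMSO scored.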", "values": [
      {"smiles": "CC(C)CCO", "outcome": "inactive"},
      {"smiles": "CC/C(=C\\C(=N/O)C(N)=O)C(C)[N+](=O)[O-]", "note": "(stereo not drawn)", "outcome": "inactive"},
      {"smiles": "CNCc1ccc(NC(=O)c2c[nH]c3c2C(=O)CCC3)cc1", "AC50": "13.8 µM (active)"},
      {"smiles": "CCCC(=O)OCC", "outcome": "inactive"},
      {"smiles": "CC(=O)OCCC(C)C", "outcome": "inactive"}
    ]},
    {"target": "rat Serotonin Transporter (SERT), Slc6a4 (gene 25553) (UniProt P31652)", "sequence (P31652 whole entry, looked up)": "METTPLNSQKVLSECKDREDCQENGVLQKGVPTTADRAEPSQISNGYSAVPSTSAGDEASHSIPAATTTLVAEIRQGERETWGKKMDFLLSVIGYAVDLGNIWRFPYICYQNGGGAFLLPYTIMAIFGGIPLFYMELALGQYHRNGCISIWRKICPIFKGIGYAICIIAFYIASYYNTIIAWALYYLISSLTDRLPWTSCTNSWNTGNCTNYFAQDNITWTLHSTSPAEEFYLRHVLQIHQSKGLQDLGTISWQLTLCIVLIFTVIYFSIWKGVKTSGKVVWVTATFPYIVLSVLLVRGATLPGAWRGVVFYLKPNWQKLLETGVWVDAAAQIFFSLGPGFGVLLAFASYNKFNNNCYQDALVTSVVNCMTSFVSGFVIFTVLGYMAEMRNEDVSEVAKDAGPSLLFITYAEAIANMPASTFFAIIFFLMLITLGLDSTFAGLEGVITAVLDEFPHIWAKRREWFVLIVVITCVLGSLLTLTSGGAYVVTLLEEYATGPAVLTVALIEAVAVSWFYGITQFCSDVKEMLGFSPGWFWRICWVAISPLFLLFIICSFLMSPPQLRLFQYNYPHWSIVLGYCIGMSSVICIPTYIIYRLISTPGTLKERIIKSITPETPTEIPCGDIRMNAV", "assay": "NVS_TR_rSERT: NovaScreen (NVS) Transporter Assay for rat Serotonin Transporter (SERT) (AID 2283375)", "in_short": "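Radioligand binding with competitive displacement on rat forebrain membrane preparations, counted by filtration and scintillation after 1 h. Primary single-point duplicates at 25 uM; active chemicals followed up in concentration-response. DMSO served as baseline.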", "values": [
      {"smiles": "COCCOCCOCCOC", "outcome": "inactive"},
      {"smiles": "CCCN(C1CCN(C(=O)C2CCNCC2)CC1)[C@@H]1CCc2ccc(OC)cc2C1", "AC50": "3.7 µM (active)"},
      {"smiles": "CNCc1ccc(NC(=O)c2c[nH]c3c2C(=O)CCC3)cc1", "AC50": "25 µM (active)"},
      {"smiles": "Fc1ccccc1[C@@H](F)COC1CCC(Nc2ncnc3[nH]ncc23)CC1", "note": "(stereo partly drawn)", "AC50": "2.48 µM (active)"}
    ]},
    {"target": "human Norepinephrine Transporter (NET), SLC6A2 (gene 6530) (UniProt P23975)", "sequence (P23975 whole entry, looked up)": "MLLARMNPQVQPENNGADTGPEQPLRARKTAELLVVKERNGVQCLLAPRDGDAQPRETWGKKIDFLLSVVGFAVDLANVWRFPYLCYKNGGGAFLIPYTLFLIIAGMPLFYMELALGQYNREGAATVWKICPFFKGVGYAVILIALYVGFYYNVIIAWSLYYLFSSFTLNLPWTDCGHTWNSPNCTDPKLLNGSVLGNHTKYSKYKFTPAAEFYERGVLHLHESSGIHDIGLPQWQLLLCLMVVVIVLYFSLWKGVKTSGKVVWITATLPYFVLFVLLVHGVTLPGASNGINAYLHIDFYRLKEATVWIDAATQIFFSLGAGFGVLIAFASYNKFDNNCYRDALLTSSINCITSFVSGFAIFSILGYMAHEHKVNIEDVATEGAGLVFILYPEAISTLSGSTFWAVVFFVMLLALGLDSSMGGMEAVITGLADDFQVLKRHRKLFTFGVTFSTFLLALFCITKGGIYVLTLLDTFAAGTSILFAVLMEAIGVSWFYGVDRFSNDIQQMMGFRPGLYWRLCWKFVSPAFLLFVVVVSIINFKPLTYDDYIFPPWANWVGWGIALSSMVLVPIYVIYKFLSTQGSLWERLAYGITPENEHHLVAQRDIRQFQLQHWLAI", "assay": "NVS_TR_hNET: NovaScreen (NVS) Transporter Assay for human Norepinephrine Transporter (NET) (AID 2283377);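 on AC50: displacement of radioligand from human NET seen as loss of scintillation signal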", "in_short": "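Cell-free radioligand binding using CHO-derived membrane protein expressing human NET, read by filter scintillation counting 1 h after dosing; loss of signal vs DMSO. Initial duplicate screen at 25 uM, actives retested in concentration series.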", "values": [
      {"smiles": "O=C(O)c1cccc(Oc2ccccc2)c1", "outcome": "inactive"},
      {"smiles": "COCCOc1cc2cc(C(=O)NC3CCN(C(C)C)CC3)n(CC(=O)Nc3ccc(Cl)cn3)c2cn1", "AC50": "5.89 µM (active)"},
      {"smiles": "O=C1CCC(N2C(=O)c3ccccc3C2=O)C(=O)N1", "note": "(stereo not drawn)", "outcome": "inactive"},
      {"smiles": "CC(=O)OCCC(C)C", "outcome": "inactive"}
    ]},
    {"target": "Agonist Androgen Response Element (ARE), AR (gene 367) (UniProt P10275)", "sequence (P10275 whole entry, looked up)": "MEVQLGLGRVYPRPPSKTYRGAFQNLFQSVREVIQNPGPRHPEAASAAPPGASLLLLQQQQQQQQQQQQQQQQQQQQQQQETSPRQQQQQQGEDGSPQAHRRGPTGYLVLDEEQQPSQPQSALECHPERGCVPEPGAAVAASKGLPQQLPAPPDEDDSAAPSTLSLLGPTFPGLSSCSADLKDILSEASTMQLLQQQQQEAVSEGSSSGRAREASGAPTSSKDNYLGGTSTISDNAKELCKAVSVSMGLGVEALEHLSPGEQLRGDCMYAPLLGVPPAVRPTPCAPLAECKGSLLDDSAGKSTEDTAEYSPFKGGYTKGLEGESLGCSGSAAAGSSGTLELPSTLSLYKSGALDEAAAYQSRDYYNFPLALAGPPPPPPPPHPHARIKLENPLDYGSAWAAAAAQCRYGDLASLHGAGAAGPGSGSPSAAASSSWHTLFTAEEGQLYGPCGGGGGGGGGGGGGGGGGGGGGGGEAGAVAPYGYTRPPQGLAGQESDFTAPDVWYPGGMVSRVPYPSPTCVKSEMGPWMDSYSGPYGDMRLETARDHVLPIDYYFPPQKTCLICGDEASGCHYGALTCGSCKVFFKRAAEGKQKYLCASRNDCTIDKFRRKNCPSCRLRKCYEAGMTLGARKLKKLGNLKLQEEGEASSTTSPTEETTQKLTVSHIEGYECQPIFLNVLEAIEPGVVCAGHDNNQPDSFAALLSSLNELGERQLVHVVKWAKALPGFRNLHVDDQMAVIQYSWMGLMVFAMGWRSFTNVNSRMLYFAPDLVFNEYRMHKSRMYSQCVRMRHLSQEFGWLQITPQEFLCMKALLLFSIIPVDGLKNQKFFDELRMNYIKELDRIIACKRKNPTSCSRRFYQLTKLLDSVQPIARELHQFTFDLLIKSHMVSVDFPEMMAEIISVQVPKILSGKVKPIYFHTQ", "assay": "OT_AR_ARELUC_AG_1440: Odyssey Thera (OT) 24-hour CHO-K1 Luciferase Assay for Agonist Androgen Response Element (ARE) (AID 2283379)", "in_short": "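CHO-K1 cells carrying an ARE-driven luciferase reporter were exposed to compounds for 24 h. Luminescence was then read after adding a D-luciferin/ATP mix, and activity was scored as a gain in signal over DMSO vehicle.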", "values": [
      {"smiles": "CC(C)=CCC/C(C)=C\\CO", "outcome": "inactive"},
      {"smiles": "CC(C)=CCC/C(C)=C/CO", "outcome": "inactive"},
      {"smiles": "CC(C)=CCCC(C)CCO", "note": "(stereo not drawn)", "outcome": "inactive"},
      {"smiles": "CCCN(C1CCN(C(=O)C2CCNCC2)CC1)[C@@H]1CCc2ccc(OC)cc2C1", "outcome": "inactive"},
      {"smiles": "CCCCC(CC)COC(=O)c1ccc(C(=O)OCC(CC)CCCC)cc1", "note": "(stereo not drawn)", "outcome": "inactive"},
      {"smiles": "CC1(C)C(=O)N(Br)C(=O)N1Br", "outcome": "inactive"},
      {"smiles": "CN(C)c1ccc(N=NS(=O)(=O)O)cc1", "outcome": "inactive"},
      {"smiles": "Fc1ccccc1[C@@H](F)COC1CCC(Nc2ncnc3[nH]ncc23)CC1", "note": "(stereo partly drawn)", "outcome": "inactive"}
    ]},
    {"target": "Estrogen receptor beta (Homo sapiens) (UniProt Q92731)", "sequence (Q92731 whole entry, looked up, the tested form may be a part)": "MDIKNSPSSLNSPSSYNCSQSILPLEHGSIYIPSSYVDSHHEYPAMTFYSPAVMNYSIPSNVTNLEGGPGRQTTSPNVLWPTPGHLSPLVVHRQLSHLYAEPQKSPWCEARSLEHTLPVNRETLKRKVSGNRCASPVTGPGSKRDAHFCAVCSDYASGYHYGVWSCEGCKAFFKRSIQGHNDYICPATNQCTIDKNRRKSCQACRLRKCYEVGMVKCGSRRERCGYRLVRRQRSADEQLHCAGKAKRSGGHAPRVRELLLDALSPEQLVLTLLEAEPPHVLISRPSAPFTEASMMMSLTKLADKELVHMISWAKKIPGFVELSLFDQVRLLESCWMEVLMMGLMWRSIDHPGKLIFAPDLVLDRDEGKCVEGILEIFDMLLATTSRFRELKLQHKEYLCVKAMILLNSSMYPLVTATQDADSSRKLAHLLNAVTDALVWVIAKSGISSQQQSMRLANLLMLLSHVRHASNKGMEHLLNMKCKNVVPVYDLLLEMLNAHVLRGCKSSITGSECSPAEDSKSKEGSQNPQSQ", "assay": "OT_ER_ERbERb_1440: Odyssey Thera (OT) 24-hour HEK293T Protein-Complementation Assay for Estrogen Receptor-beta/-beta Homodimer (AID 2283380);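 further: scored as signal increase over DMSO baseline for both agonists and antagonists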", "in_short": "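HEK293T cells stably expressing ER beta LBD (aa 310-547) homodimer fragment-complementation reporter, dosed 24 h. Cells formaldehyde-fixed, Draq5-stained; gain in nuclear (agonist) or nuclear plus cytoplasmic (antagonist) fluorescence versus DMSO read by laser scanning cytometry.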", "values": [
      {"smiles": "COCCOCCOCCOC", "outcome": "inactive"},
      {"smiles": "CC(C)=CCCC(C)CCO", "note": "(stereo not drawn)", "outcome": "inactive"},
      {"smiles": "C=CC(=C)CCC=C(C)C", "outcome": "inactive"},
      {"smiles": "CCCN(C1CCN(C(=O)C2CCNCC2)CC1)[C@@H]1CCc2ccc(OC)cc2C1", "AC50": "59.7 µM (active)"},
      {"smiles": "CC1(C)C(=O)N(Br)C(=O)N1Br", "outcome": "inactive"},
      {"smiles": "CNCc1ccc(NC(=O)c2c[nH]c3c2C(=O)CCC3)cc1", "outcome": "inactive"},
      {"smiles": "O=C(O)CCN(C1(C(=O)NO)CCCC1)S(=O)(=O)c1ccc(Oc2ccc(F)cc2)cc1", "outcome": "inactive"},
      {"smiles": "CC(=O)OCCC(C)C", "outcome": "inactive"}
    ]},
    {"target": "Estrogen receptor (Homo sapiens) (UniProt P03372)", "sequence (P03372 whole entry, looked up)": "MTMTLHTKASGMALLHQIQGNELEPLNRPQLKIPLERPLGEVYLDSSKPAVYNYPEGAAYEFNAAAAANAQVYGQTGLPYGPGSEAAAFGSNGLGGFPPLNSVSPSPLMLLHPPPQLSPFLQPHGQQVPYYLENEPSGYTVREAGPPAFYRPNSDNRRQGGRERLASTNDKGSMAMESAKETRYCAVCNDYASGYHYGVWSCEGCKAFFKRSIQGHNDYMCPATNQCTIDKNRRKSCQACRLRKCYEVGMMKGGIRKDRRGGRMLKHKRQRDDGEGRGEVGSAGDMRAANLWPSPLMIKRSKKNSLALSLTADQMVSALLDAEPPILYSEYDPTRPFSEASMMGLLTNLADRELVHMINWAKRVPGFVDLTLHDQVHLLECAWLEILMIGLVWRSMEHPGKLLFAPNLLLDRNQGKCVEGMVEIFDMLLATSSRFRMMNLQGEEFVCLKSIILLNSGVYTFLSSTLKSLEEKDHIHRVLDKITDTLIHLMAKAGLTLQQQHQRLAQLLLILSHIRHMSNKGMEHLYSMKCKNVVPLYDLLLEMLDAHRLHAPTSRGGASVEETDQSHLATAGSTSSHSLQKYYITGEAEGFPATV", "assay": "OT_ERa_GFPERaERE_0480: Odyssey Thera (OT) 8-hour HeLa Transcription Induction Assay for Estrogen Receptor (AID 2283381; active means hit-call score of the fitted dose curve at least 0.9, where 1 is the maximum; inactive means score below 0.9)", "in_short": "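Fluorescent reporter signal, imaged by microscopy and scored with image-analysis algorithms, was taken 8 h after chemical dosing of HeLa cells; activity was fitted upward relative to DMSO.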", "values": [
      {"smiles": "CC(C)CCO", "outcome": "inactive"},
      {"smiles": "CC(C)=CCCC(C)CCO", "note": "(stereo not drawn)", "outcome": "inactive"},
      {"smiles": "C=CC(=C)CCC=C(C)C", "outcome": "inactive"},
      {"smiles": "O=C(O)c1cccc(Oc2ccccc2)c1", "outcome": "inactive"},
      {"smiles": "CC/C(=C\\C(=N/O)C(N)=O)C(C)[N+](=O)[O-]", "note": "(stereo not drawn)", "outcome": "inactive"},
      {"smiles": "COC(=O)c1c(Cl)c(Cl)c(C(=O)OC)c(Cl)c1Cl", "outcome": "inactive"},
      {"smiles": "CCCC(=O)OCC", "outcome": "inactive"},
      {"smiles": "O=C(NS(=O)(=O)/C=C/c1ccccc1)c1ccc(F)cc1Cl", "outcome": "inactive"}
    ]},
    {"target": "Estrogen receptor (Homo sapiens) (UniProt P03372)", "assay": "OT_ERa_GFPERaERE_0120: Odyssey Thera (OT) 2-hour HeLa Transcription Induction Assay for Estrogen Receptor (AID 2283382)", "in_short": "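HeLa, 384-well, 2 h chemical exposure; GFP reporter induction (ERE), fluorescence microscopy; high content image analysis; positive fitting direction vs DMSO.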", "values": [
      {"smiles": "CC(C)CCO", "outcome": "inactive"},
      {"smiles": "CC(C)=CCCC(C)CCO", "note": "(stereo not drawn)", "outcome": "inactive"},
      {"smiles": "C=CC(=C)CCC=C(C)C", "outcome": "inactive"},
      {"smiles": "O=C(O)c1cccc(Oc2ccccc2)c1", "outcome": "inactive"},
      {"smiles": "CC/C(=C\\C(=N/O)C(N)=O)C(C)[N+](=O)[O-]", "note": "(stereo not drawn)", "outcome": "inactive"},
      {"smiles": "COC(=O)c1c(Cl)c(Cl)c(C(=O)OC)c(Cl)c1Cl", "outcome": "inactive"},
      {"smiles": "CCCC(=O)OCC", "outcome": "inactive"},
      {"smiles": "O=C(NS(=O)(=O)/C=C/c1ccccc1)c1ccc(F)cc1Cl", "outcome": "inactive"}
    ]},
    {"target": "Bile acid receptor (Homo sapiens) (UniProt Q96RI1)", "assay": "OT_FXR_FXRSRC1_0480: Odyssey Thera (OT) 8-hour HEK293T Protein-Complementation Assay for Farnesoid X receptor/SRC-1 Co-activator (AID 2283383)", "in_short": "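Human kidney HEK293T cells carried FXR/SRC-1 fragment-complementation constructs. Compounds were added and incubated 8 h. Reporter reassembly upon receptor–co-activator interaction was then quantified by fluorescence, with curves fitted in the positive direction relative to DMSO.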", "values": [
      {"smiles": "COCCOCCOCCOC", "outcome": "inactive"},
      {"smiles": "CC(C)=CCC/C(C)=C\\CO", "outcome": "inactive"},
      {"smiles": "CC(C)=CCC/C(C)=C/CO", "outcome": "inactive"},
      {"smiles": "CN(C)c1ccc(Cc2ccc(N(C)C)cc2)cc1", "AC50": "28 µM (active)"},
      {"smiles": "CCCCC(CC)COC(=O)c1ccc(C(=O)OCC(CC)CCCC)cc1", "note": "(stereo not drawn)", "outcome": "inactive"},
      {"smiles": "Cc1ccc(C)c(O)c1", "outcome": "inactive"},
      {"smiles": "CC1(C)C(=O)N(Br)C(=O)N1Br", "outcome": "inactive"},
      {"smiles": "Cc1c(-c2cccnc2)c2ccccc2n1CCCCC(=O)O", "outcome": "inactive"},
      {"smiles": "COC(=O)c1c(Cl)c(Cl)c(C(=O)OC)c(Cl)c1Cl", "AC50": "72.2 µM (active)"},
      {"smiles": "CC(C)(O)c1coc(S(=O)(=O)NC(=O)Nc2c3c(cc4c2CCC4)CCC3)c1", "outcome": "inactive"},
      {"smiles": "CC(C)c1cccc(C(C)C)c1N1C(=O)c2ccc(O)cc2C1=O", "AC50": "20.7 µM (active)"},
      {"smiles": "COc1ccc(/C=C/S(=O)(=O)NC(=O)c2ccc(C)cc2Cl)cc1", "outcome": "inactive"}
    ]}
  ]
}
